The list is not random: actives were taken first. Their share in the collection is about 1.3%.
BRCA1 expr up – increases BRCA1 expression; MCF7-BRCA1-FFLuc reporter, luminescence, 48 h; response scale: scaled: vehicle 0%, 10 µM genistein 100%; Potency, µM (series often up to 46.1 µM), without a hit: at the highest dose activation, hits mostly activators; 1.1% of 380,000 active; AID 624202; active = well fitted activation curve with a large enough effect; inconclusive = small, poorly fitted or top-dose-only effect; inactive = no such curve, though single readings can be large or run the other way; note: potency is the fitted concentration of half-maximal effect; nearly all actives have a fitted effect of over 80% in size
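First, MCF7-BRCA1-FFLuc cells (2000/well) attach for 2 h; next, compounds are pin-added and incubated 48 h at 37 °C; finally, luciferase reagent is added and luminescence read after 15 min.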
TRPML1 blocker – blocks the human TRPML1 channel; AID 624415; TRPML1-inducible cells, Ca2+ dye fluorescence, FDSS; stronger effect = lower value; inhibition of EC80 agonist-evoked calcium signal; activity change, negative = inhibition, % (no concentration beside the values); 0.02% of 390,000 active; in the data active = activity change below about -50%; inconclusive = between about -30% and that limit;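 note: stimulus is agonist 54-4 at its EC80 concentration; % is set by controls: 0 for no effect and ±100 for the full control effect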
Target sequence (Q9GZU1 whole entry, looked up): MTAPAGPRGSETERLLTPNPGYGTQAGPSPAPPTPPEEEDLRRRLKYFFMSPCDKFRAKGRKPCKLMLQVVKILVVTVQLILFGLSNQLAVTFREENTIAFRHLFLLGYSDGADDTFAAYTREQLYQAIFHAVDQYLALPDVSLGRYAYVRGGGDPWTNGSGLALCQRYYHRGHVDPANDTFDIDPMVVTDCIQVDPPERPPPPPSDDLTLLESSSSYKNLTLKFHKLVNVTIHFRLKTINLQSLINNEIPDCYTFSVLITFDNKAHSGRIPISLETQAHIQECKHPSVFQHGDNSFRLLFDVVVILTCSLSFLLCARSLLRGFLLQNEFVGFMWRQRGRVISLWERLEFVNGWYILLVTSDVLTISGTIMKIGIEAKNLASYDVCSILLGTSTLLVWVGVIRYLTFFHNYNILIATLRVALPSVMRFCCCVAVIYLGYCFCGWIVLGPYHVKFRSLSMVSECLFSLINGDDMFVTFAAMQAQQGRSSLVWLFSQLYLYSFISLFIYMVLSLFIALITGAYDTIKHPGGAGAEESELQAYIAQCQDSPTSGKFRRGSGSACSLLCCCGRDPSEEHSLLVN
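Calcium fluorescence in TRPML1-DL cells induced overnight with Tet: a 110 s read after compound pin addition, then a 110 s antagonist read after challenge with 54-4 at 4 uM final (EC80).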
IL2 activator – IL-2 activation. 0.065% of 360,000 active. IL-2 activation reporter assay, cell-based qHTS; stimulated with anti-CD3/CD4/CD28 beads; in transgenic mouse T cells. activation, % (series mostly up to about 46 µM). AID 652025; note: 0% is about no effect
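Screening format: compound pinned onto unstimulated transgenic mouse T cells, 60 min incubation, then anti-CD3/anti-CD4/anti-CD28 bead stimulation for 18 hours at 37 degrees C, followed by EGFP and DsRed detection.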
TRPML1 agonist – activates the human TRPML1 channel; Q9GZU1; TRPML1-expressing cells, Ca2+ dye fluorescence, FDSS; activation, % (no concentration beside the values); 0.12% of 410,000 active; AID 624414; note: 0% is about no effect
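In this qHTS format, compounds were pin-transferred onto Ca8-dye-loaded TRPML1-DL cells induced with Tet overnight, and intracellular Ca2+ fluorescence was recorded kinetically for 110 s after a 10 s baseline. A subsequent 4uM final 54-4 (EC80) addition followed by a second 110 s read served as the antagonist phase.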
PTAP TSG101 blk – blocks PTAP/TSG101 interaction to inhibit HIV-1 budding; Q99816; Fluorescence polarization, FITC-PTAP peptide / Tsg101 binding; Potency, µM (highest dose often 115 µM), inactives show at the top dose activity change, negative = inhibition, actives largely listed as inhibitors; 340,000 tested, under 10 active; AID 493005; active = well fitted inhibition curve with a large enough effect in the main read-out, with a control signal flat, not every such curve was filed as active; inconclusive = small, poorly fitted or top-dose-only effect, or effect the other way, or a change in a side signal; inactive = no such curve, though single readings can be large or run the other way; note: potency is the fitted concentration of half-maximal effect; % of control where 0% means no effect
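Fluorescence anisotropy tracks displacement of a FITC-tagged PTAP peptide (50 nM) from the Tsg101 binding domain (10 uM), following a 20 min room-temperature incubation at pH 7.5.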
PKM2 activator – PKM2 (human) enzyme activation; Potency, µM (doses to about 57.5 µM), without a hit: at the top dose activation, actives largely listed as activators; purified PKM2, Kinase-Glo ATP luminescence, activation; response scale: 0% is enzyme alone, no compound; 0.34% of 260,000 active; active = well fitted activation curve with a large enough effect; inconclusive = small, poorly fitted or top-dose-only effect; inactive = no such curve, though single readings can be large or run the other way; note: potency is the fitted concentration of half-maximal effect; % is set by controls: 0 for no effect and ±100 for the full control effect; nearly all actives have a fitted effect of over 55% in size
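Purified hPK-M2 (>95%) run at intermediate activity with 0.1 mM ADP and 0.5 mM PEP in 50 mM imidazole pH 7.2, KCl, MgCl2; 1 h room temperature. ATP formed read by Kinase-Glo luminescence; normalized to uninhibited and no-enzyme controls.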
* = called active by the depositor; ? = inconclusive; . = no result given; [ ] = another dose, or the depositor's remark. Cut-off read from the data, not from the text of the source, unless noted: active = activation above about 50%; inconclusive = mostly about 30% to 49%; inactive = weaker than that.

SMILES | BRCA1 expr up | TRPML1 blocker | IL2 activator | TRPML1 agonist | PTAP TSG101 blk | PKM2 activator
Cc1ccc2nc(CO)[nH]c2c1 | 4.9% | . | . | -0.2 | . | .
Cc1ccc(-c2nc3cc(Cl)ccc3o2)cc1NC(=O)COc1ccc(F)cc1 | . | -16.4 | . | 1.2 | . | .
CCOc1cc(/C=N\Nc2nc(-c3ccc(C)cc3)c(NC(C)=O)s2)ccc1O | -44.9% | 2.2 | -0.8 | 0.6 | -2.4% | ?
O=C(COc1ccc(F)cc1Br)Nc1ccccc1N1CCOCC1 | -79.9% | -9.6 | -2.9 | 70.9* | -0.9% | .
COc1ccc(OC)c(/C=C2/Sc3ccccc3C2=O)c1 | -35.5% | -11.6 | ? | 53.8* | ? | -5.9%
Clc1ccccc1OCCN1CCCCC1 | -2.0% | 0.2 | 1.3 | 0.1 | -1.7% | -10.2%
CCn1cc(C(=O)NCc2ccc(C)o2)c2cc(OC)c(OC)cc2c1=O | 28.5% | 0.5 | -1.4 | -0.3 | -6.5% | 14.1µM*
O=C(Cn1cc(C(F)(F)F)cc(Cl)c1=O)NCCc1ccc(Cl)cc1Cl | -0.4% | . | -2.5 | . | -2.6% | -8.8%
COCCN1C(=O)/C(=C/c2ccc(N3CCCC3)cc2)SC1=S | 48.7% | -10.5 | 0.4 | 59.5* | ? | -1.2%
Cc1ccccc1C(=O)N/N=C/c1cccc2ccccc12 | 12.6µM* | . | -0.7 | . | -3.5% | .
Cc1cc(C)c2oc(-c3cccc(NC(=O)COc4ccc(Cl)cc4C)c3C)nc2c1 | 16.2% | . | . | 0.2 | . | .
CC(=O)c1cccc(NC(=O)c2cccc(NC(=O)c3ccco3)c2)c1 | -18.2% | -15.6 | 2.1 | 0.2 | 5.2% | 0.0%
Oc1cc(O)c(/C=C/c2ccnc3ccccc23)c(O)c1 | 9.0% | . | . | -0.3 | . | .
CN[C@@H](C)C(=O)NC[C@H]1O[C@@H](n2cnc3c(N)ncnc32)[C@H](O)[C@@H]1O | 8.4% | 2.7 | -0.3 | -0.4 | -8.1% | .
O=C(O)c1cccc(NC(=S)NC(=O)c2ccc(-c3ccc(Cl)cc3)o2)c1 | 11.2µM* | 25.4 | 0.3 | 0.7 | 3.4% | 1.0%
O=C(NC(=S)NCCc1ccccc1)C1CCCCC1 | 32.8% | -21.4 | -0.1 | 0.6 | -1.7% | 1.5%
CCOC(=O)N/N=C\c1ccc(OC/C=C/c2ccccc2)cc1 | 8.91µM* | -7.4 | -2.9 | 3.4 | 0.4% | 2.7%
O=c1ccccn1CCOc1ccccc1Cl | 12.6µM* | 14.8 | -0.6 | 0.3 | 0.2% | 0.6%
COc1cccc(-c2cnc3cccnn23)c1 | 12.6µM* | 77.8 | -0.2 | 3.0 | . | .
COc1ccc(-n2nc(C(=O)Nc3cc(C)ccn3)c3c4ccccc4n(C)c3c2=O)cc1 | . | -8.8 | . | 1.4 | . | .
CCOC(=O)c1ccc(-c2ccc3c(c2)CCC3)nc1C | 10µM* | 17.5 | 0.0 | 0.1 | 2.3% | .
CCOc1cc(C(=O)NCCN2C(=O)S/C(=C\c3cccnc3)C2=O)cc(OCC)c1OCC | 24.8% | -2.4 | -0.2 | 0.7 | 0.8% | 17.8µM*
O=C(Nc1cccnc1)c1ccc([N+](=O)[O-])s1 | -42.8% | -0.2 | -0.2 | -0.8 | -5.1% | .
NC(=O)CC(NC(=O)Cc1ccc(Br)cc1)c1ccc(NCCc2ccccc2F)c([N+](=O)[O-])c1 (stereo not given) | 3.6% | 6.7 | -0.1 | 0.5 | -1.2% | 1.58µM*
O=C(N/N=C/c1ccccc1Cl)c1[nH]c2ccc(Br)cc2c1-c1ccccc1 | -82.1% | -20.6 | ? | 70.9* | ? | -5.2%
CC1(c2nnc(-c3cccc(Cl)c3)o2)CC(c2ccc(Cl)cc2)=NO1 (stereo not given) | -0.5% | 15.1 | 0.7 | 1.2 | 0.4% | .
CC(C)(C)c1ccc(C(=O)N2CCC(C(=O)NCC3CCCO3)CC2)cc1 (stereo not given) | 8.91µM* | -6.9 | 1.0 | -1.2 | -5.4% | 0.4%

Source: PubChem
